From PubChem BioAssay (Tox21)
Records with an inconclusive call do not appear. Calls of active or inactive are those of the source. Unless noted, calls come from the whole dose curve; as a rule, active = well fitted curve in the direction sought with a large enough effect in the repeat runs; inconclusive = weak or mixed curves; inactive = no such curve, though single readings can be large; an effect the other way counts as inactive or inconclusive.

Experiments:
[1] = qHTS assay to identify small molecule antagonists of the glucocorticoid receptor (GR) signaling pathway - cell viability counter screen (AID 720693); note: nearly all actives have a fitted effect of over 55% in size
[2] = qHTS assay for identifying genotoxic compounds that show differential cytotoxicity against isogenic chicken DT40 cell lines with known DNA damage response pathways - wild type cell line (AID 743012); note: nearly all actives have a fitted effect of over 60% in size; note: potency is the fitted concentration of half-maximal effect
How it was run: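 Wild type DT40, 300 cells/well, ~0.5 h settle at 37 C/5% CO2; compounds in DMSO added by pintool; 40 h at 37 C/5% CO2; CellTiter-Glo, 30 min RT; luminescence.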

[3] = qHTS assay for identifying genotoxic compounds that show differential cytotoxicity against isogenic chicken DT40 cell lines with known DNA damage response pathways - Rev3 mutant cell line (AID 743014); note: nearly all actives have a fitted effect of over 55% in size; note: potency is the fitted concentration of half-maximal effect
[4] = qHTS assay for identifying genotoxic compounds that show differential cytotoxicity against isogenic chicken DT40 cell lines with known DNA damage response pathways - Rad54/Ku70 mutant cell line (AID 743015); note: nearly all actives have a fitted effect of over 60% in size; note: potency is the fitted concentration of half-maximal effect
[5] = qHTS assay to identify small molecule antagonists of the androgen receptor (AR) signaling pathway - cell viability counter screen (AID 743033; note: nearly all actives have a fitted effect of over 45% in size)
[6] = qHTS assay to identify small molecule antagonists of the androgen receptor (AR) signaling pathway using the MDA cell line - cell viability counter screen (AID 743041; note: nearly all actives have a fitted effect of over 45% in size)
How it was run: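 Viability counter screen run alongside the AR antagonist reporter: cells seeded 5 h before compound, R1881 added, 16 h incubation at 37C without CO2, fluorescent CellTiter-Fluor signal quantified.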

[7] = target: Androgen receptor (Homo sapiens) (UniProt P10275); assay: qHTS assay to identify small molecule agonists of the androgen receptor (AR) signaling pathway (AID 743036; active = well fitted activation curve with a large enough effect in the signal ratio in the repeat runs, with a control signal flat, not every such curve was filed as active; the % refers to the signal ratio)
Sequence of Androgen receptor (Homo sapiens) (P10275 whole entry, looked up): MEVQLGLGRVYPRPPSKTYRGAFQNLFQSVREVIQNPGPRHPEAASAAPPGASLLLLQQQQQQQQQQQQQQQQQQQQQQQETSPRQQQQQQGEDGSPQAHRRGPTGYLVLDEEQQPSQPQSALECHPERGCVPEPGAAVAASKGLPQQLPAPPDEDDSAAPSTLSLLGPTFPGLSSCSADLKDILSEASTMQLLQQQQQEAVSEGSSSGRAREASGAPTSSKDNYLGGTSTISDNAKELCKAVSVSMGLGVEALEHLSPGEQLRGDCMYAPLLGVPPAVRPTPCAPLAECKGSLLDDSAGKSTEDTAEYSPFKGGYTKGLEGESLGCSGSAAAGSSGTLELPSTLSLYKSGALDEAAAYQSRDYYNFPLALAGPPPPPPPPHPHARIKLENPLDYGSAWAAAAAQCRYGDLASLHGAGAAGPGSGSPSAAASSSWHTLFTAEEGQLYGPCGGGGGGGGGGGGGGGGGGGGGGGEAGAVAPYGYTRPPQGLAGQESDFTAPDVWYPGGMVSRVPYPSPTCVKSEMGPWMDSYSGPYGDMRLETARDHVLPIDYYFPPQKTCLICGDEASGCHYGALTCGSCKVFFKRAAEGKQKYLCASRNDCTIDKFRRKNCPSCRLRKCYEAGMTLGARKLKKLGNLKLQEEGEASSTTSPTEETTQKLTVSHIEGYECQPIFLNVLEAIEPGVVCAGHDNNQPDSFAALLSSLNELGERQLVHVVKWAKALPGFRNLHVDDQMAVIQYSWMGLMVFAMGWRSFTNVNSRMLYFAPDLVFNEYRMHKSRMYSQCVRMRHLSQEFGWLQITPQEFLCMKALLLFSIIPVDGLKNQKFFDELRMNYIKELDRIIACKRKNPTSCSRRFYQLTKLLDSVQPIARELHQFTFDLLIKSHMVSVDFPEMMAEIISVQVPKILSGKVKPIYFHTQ
How it was run: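 Fluorescence from a beta-lactamase FRET substrate served as read-out in AR-UAS-bla GripTite HEK293 cells. Cells were treated with DMSO-dissolved compounds for 16 h at 37C, then with LiveBLAzer B/G substrate for 2 h at room temperature.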

[8] = target: Androgen receptor (Homo sapiens) (UniProt P10275); assay: qHTS assay to identify small molecule agonists of the androgen receptor (AR) signaling pathway using the MDA cell line (AID 743040; note: nearly all actives have a fitted effect of over 20% in size)
How it was run: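 Luminescence from ONE-Glo, read after 30 min at room temperature, reflects MMTV-driven luciferase in MDA-kb2 cells (AR- and GR-responsive). Treatment lasted 16 h at 37C, 0% CO2.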

[9] = target: Androgen receptor (Homo sapiens) (UniProt P10275); assay: qHTS assay to identify small molecule antagonists of the androgen receptor (AR) signaling pathway using the MDA cell line (AID 743042; note: nearly all actives have a fitted effect of over 55% in size)
How it was run: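 MDA-kb2 cells (human breast carcinoma, stably carrying an MMTV-luciferase reporter responsive to AR and GR) were plated at 3,000 cells/well and preincubated 5 hr at 37C, then given compound plus R1881 agonist for 16 h. ONE-Glo luminescence was read.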

[10] = target: Androgen receptor (Homo sapiens) (UniProt P10275); assay: qHTS assay to identify small molecule antagonists of the androgen receptor (AR) signaling pathway (AID 743035; active = well fitted inhibition curve with a large enough effect in the signal ratio in the repeat runs, not every such curve was filed as active; the % refers to the signal ratio)
How it was run: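 Fluorescence from a beta-lactamase FRET substrate (LiveBLAzer B/G, 2 h, room temperature) measured inhibition of R1881-stimulated signaling in GeneBLAzer AR-UAS-bla HEK293 cells exposed to compound for 16 h at 37C.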
% is set by controls: 0 for no effect and ±100 for the full control effect.

CCN(Cc1ccncc1)C(=O)C(CO)c1ccccc1 (stereo not drawn)
inactive: outcome [1] | Potency [2] | Potency [3] | Potency [4] | Potency [5] | Potency [6]

N=C(N)c1ccc2cc(OC(=O)c3ccc(N=C(N)N)cc3)ccc2c1
inactive: outcome [1] | Potency [2] | Potency [3] | Potency [5] | outcome [7] | Potency [8] | Potency [6] | Potency [9]

N=C(N)c1ccc(OCCCOc2ccc(C(=N)N)cc2)cc1
inactive: outcome [1] | Potency [5] | Potency [6]
active: Potency [2] 4.22 µM | Potency [3] 8.41 µM | Potency [4] 5.96 µM

CC(C)OC(=O)c1ccccc1
inactive: outcome [1] | Potency [2] | Potency [3] | Potency [4] | Potency [5] | Potency [6]

Cc1cc2c(cc1S(N)(=O)=O)S(=O)(=O)CCC2
inactive: outcome [1] | Potency [2] | Potency [3] | Potency [4] | Potency [6]

COC(=O)CC(C)=O
inactive: outcome [1] | Potency [2] | Potency [3] | Potency [4] | Potency [5] | Potency [6]

CN(C)CCCNCCCN(C)C
inactive: outcome [1] | Potency [2] | Potency [3] | Potency [5] | Potency [6]

CC(C)=CCCC(C)CC(=O)O (stereo not drawn)
inactive: outcome [1] | Potency [2] | Potency [3] | Potency [5] | Potency [6]

CCOC(C)(C)C
inactive: outcome [1] | Potency [2] | Potency [3] | Potency [4] | Potency [5] | Potency [6]

C=CCS(=O)(=O)O
inactive: outcome [1] | Potency [2] | Potency [3] | Potency [4] | Potency [5] | Potency [6]

CC(=O)OCC(=O)[C@@]1(O)CC[C@H]2[C@@H]3CCC4=CC(=O)CC[C@]4(C)[C@H]3C(=O)C[C@@]21C
inactive: outcome [1] | Potency [2] | Potency [3] | Potency [4] | Potency [5] | Potency [6]

Nc1c2c(nc3ccccc13)CCCC2O (stereo not drawn)
inactive: outcome [1] | Potency [2] | Potency [3] | Potency [4] | Potency [5] | Potency [6]

C[C@@H]1CCN(C(=O)[C@H](CCCN=C(N)N)NS(=O)(=O)c2cccc3c2NC[C@H](C)C3)[C@@H](C(=O)O)C1
inactive: outcome [1] | Potency [2] | Potency [3] | Potency [4] | Potency [5] | Potency [6]

C=CCOCC(CC)(CO)COCC=C
inactive: outcome [1] | Potency [2] | Potency [3] | Potency [4] | Potency [5] | Potency [6]

NS(=O)(=O)c1ccccc1Cl
inactive: outcome [1] | Potency [2] | Potency [3] | Potency [4] | Potency [5] | Potency [6]

Oc1ccc(C2CNCCc3c2cc(O)c(O)c3Cl)cc1 (stereo not drawn)
inactive: outcome [1] | Potency [2] | Potency [3] | Potency [4] | Potency [5] | Potency [6]

CCO[Si](CCC1CCC2OC2C1)(OCC)OCC (stereo not drawn)
inactive: outcome [1] | Potency [2] | Potency [3] | Potency [4] | Potency [5] | Potency [6]

COc1ccc(CCN(C)CCCC(C#N)(c2cc(OC)c(OC)c(OC)c2)C(C)C)cc1OC (stereo not drawn)
inactive: outcome [1] | Potency [5] | Potency [6]
active: Potency [2] 16.8 µM | Potency [3] 29.8 µM | Potency [4] 29.8 µM

CCOC(=O)c1ccc(C)cc1
inactive: outcome [1] | Potency [2] | Potency [3] | Potency [4] | Potency [5] | Potency [6]

N#Cc1ccc(C2CCCc3cncn32)cc1 (stereo not drawn)
inactive: outcome [1] | Potency [2] | Potency [3] | Potency [4] | Potency [5] | Potency [6]

CCC(C)S (stereo not drawn)
inactive: viability change, negative = cytotoxic [1] -1.32% [at 3.15 µM] | activity change, negative = cytotoxicity [2] 25.1% [at 3.82 µM] | activity, negative = cytotoxicity [3] -7.66% [at 3.82 µM] | activity change, negative = cytotoxicity [4] 19.5% [at 3.83 µM] | activity change, negative = cytotoxicity [5] 6.76% [at 3.15 µM] | viability change, negative = cytotoxic [6] 8.95% [at 3.79 µM]

NC(=O)Nc1ccccc1
inactive: outcome [1] | Potency [2] | Potency [3] | Potency [4] | Potency [5] | Potency [6]

COC(=O)CCSCCC(=O)OC
inactive: outcome [1] | Potency [2] | Potency [3] | Potency [4] | Potency [5] | Potency [6]

CCOC(=O)CCC(C)=O
inactive: outcome [1] | Potency [2] | Potency [3] | Potency [4] | Potency [5] | Potency [6]

C[N+](C)(C)CC(O)CC(=O)[O-] (stereo not drawn)
inactive: outcome [1] | Potency [2] | Potency [3] | Potency [6]

CC(C)NC(=O)NC(C)C
inactive: outcome [1] | Potency [3] | Potency [4] | Potency [5] | outcome [10] | outcome [7] | Potency [8] | Potency [6] | Potency [9]

COc1cc(C(=O)N2CCCCCCC2)cc(OC)c1OC
active: Potency [2] 21.1 µM
inactive: outcome [1] | Potency [5] | Potency [6]

Cc1cccc(C)c1NC(=O)C(C)N (stereo not drawn)
inactive: outcome [1] | Potency [2] | Potency [3] | Potency [5] | Potency [6]

COc1nc(N)nc2c1ncn2[C@@H]1O[C@H](CO)[C@@H](O)[C@@H]1O
inactive: outcome [1] | Potency [2] | Potency [5] | Potency [6]

CC1=CC(C)C(C=O)CC1 (stereo not drawn)
inactive: outcome [1] | Potency [2] | Potency [3] | Potency [5] | Potency [6]

CC(=O)c1ccccc1O
inactive: outcome [1] | Potency [2] | Potency [3] | Potency [5] | Potency [6]

C=C1CC[C@H]2C[C@@H]1C2(C)C
inactive: outcome [1] | Potency [2] | Potency [5] | Potency [6]
